From PubChem
Sampled rows, rich in hits. Any-hit rate of the full collection: about 2.9%.
Nrf2 activator = qHTS of Nrf2 Activators; AREc32 ARE-luciferase reporter (MCF7-derived line), luminescence, 24 h; Potency, µM (series often up to 46.1 µM), actives largely listed as activators; 410,000 tested, 0.31% active; further: nearly all actives have a fitted effect of over 65% in size
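Luciferase luminescence (Steady-Glo, 30 min at room temperature) served as the read-out of ARE activation in AREc32 cells treated with compounds for 24 hr at 37 deg C.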
A549 tox = Nrf2 qHTS screen for inhibitors: counterscreen for cytotoxicity; A549 ARE-Fluc cells, CellTiter-Fluor viability, 18-24 h; Potency, µM (highest dose often 46 µM), usual class: inhibitors; 390,000 tested, 0.16% active
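Cytotoxicity counterscreen: CellTiter-Fluor fluorescence was measured in A549 ARE_Fluc cells after 18-24 h of compound exposure in a concentration series. The subsequent BugLite luminescent read reports ARE-luciferase activity.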
ATXN2 expr inh = Primary qHTS for Inhibitors of ATXN expression; Potency, µM (highest dose often 57 µM), actives largely listed as inhibitors; 360,000 tested, 0.72% active; HEK-293 ATXN2-luciferase reporter, luminescence, 24 h; further: nearly all actives have a fitted effect of over 55% in size
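qHTS (up to 57 uM final) was run with 24 h compound exposure of reporter cells at 37 °C. Each well was multiplexed: SteadyGlo luminescence measured ATXN2-luciferase expression after a fluorogenic Gly-Phe-AFC viability readout (25 uM final).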
ATXN viability = Viability Counterscreen for Primary qHTS for Inhibitors of ATXN expression; S2 cells (HEK-293 line with an ATXN2-luciferase reporter) viability, CellTiter-Fluor protease fluorescence, 24 h; Potency, µM (top dose mostly 56.7 µM), usual class: cytotoxic; AID 651635, 2014; 400,000 tested, 0.49% active; further: nearly all actives have a fitted effect of over 40% in size
Nrf2 block = Nrf2 qHTS screen for inhibitors; A549 ARE-Fluc reporter, luciferase luminescence, 18-24 h; Potency, µM (top dose mostly 46 µM), most hits filed as inhibitors; 360,000 tested, 2.1% active; AID 504444, 2011; further: nearly all actives have a fitted effect of over 60% in size
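Reporter: ARE-Fluc in A549. Exposure: 18-24 h, 37 °C, 5% CO2, 5% FBS OPTI-MEM. Readouts: fluorescent cytotoxicity (CellTiter-Fluor), then luminescent Nrf2 signal after BugLite.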
Of the large screens only hits and unclear results are named; the others gave an inactive call. The call rests on the fitted dose curve; in most records, active means well fitted curve in the direction sought with a large enough effect; inconclusive means small, poorly fitted or top-dose-only effect, or another doubt; inactive means no such curve, though single readings can be large; an effect the other way counts as inactive or inconclusive.

COc1cccc(-c2ccc(O)c(CNC(c3ccccc3)c3ccc(Cl)cc3)c2)n1 (configuration not stated)	none (no result: Nrf2 activator, A549 tox, ATXN2 expr inh, Nrf2 block)
COc1ccc([C@H]2[C@H](c3ccccc3)C(=O)N2Cc2ccccc2)cc1COc1ccc(NC(C)=O)cc1	Nrf2 block inconclusive (no result: Nrf2 activator, ATXN2 expr inh, ATXN viability)
CC(C)(CO)NC(=O)c1cnn(-c2nccc(-c3ccc4c(c3)OCO4)n2)c1C1CC1	none (no result: Nrf2 activator, A549 tox, ATXN2 expr inh, Nrf2 block)
COc1ccc(-c2ccc(OC)c(C3C4C=CCCC4(C)C(=O)N3Cc3ccccc3)c2)cc1 (configuration not stated)	none (no result: Nrf2 activator, ATXN2 expr inh, ATXN viability)
C#CCOCCOCCOCCNc1nc(N2CCN(C(=O)CCCCCCCCCCNC(=O)Cn3cc(C[C@@H](C)O)nn3)CC2)nc(N2CCN(C(=O)CCCCCCCCCCNC(=O)[C@H](CCCN=C(N)N)n3cc(C[C@@H](C)CC)nn3)CC2)n1	ATXN2 expr inh inconclusive, ATXN viability 20µM
Cc1cc(C)c(Cc2c(C)nc3c(C(=O)NCc4ccco4)cnn3c2C)c(C)c1	A549 tox inconclusive, ATXN2 expr inh 14µM, ATXN viability 20µM, Nrf2 block 18µM
O=c1[nH]c(=O)n([C@H]2CCCO2)cc1F	none (no result: Nrf2 activator, A549 tox, Nrf2 block)
NNC(=O)c1cc2c(N3CCC(Cc4ccccc4)CC3)ncnc2s1	Nrf2 block 26µM (no result: ATXN viability)
NS(=O)(=O)c1ccc(CCNC(=O)CN2CCN(c3cccc(Cl)c3)CC2)cc1	Nrf2 block inconclusive
CC(C)(C)OC(=O)NCCCCCc1cn([C@@H](CO)C(=O)NCCCCCCCCCCC(=O)N2CCN(C(=O)OC(C)(C)C)CC2)nn1	A549 tox inconclusive, ATXN2 expr inh 15.8µM, ATXN viability 11.2µM, Nrf2 block 7.31µM
CCN(CC)c1cc(C)c2cc(NC(=O)/C=C/c3ccccc3Cl)ccc2n1	ATXN2 expr inh 28µM (no result: ATXN viability)
OCCCNc1cc(-c2ccnc(Nc3cccc(Cl)c3)n2)ccn1	ATXN2 expr inh 0.159µM, ATXN viability inconclusive, Nrf2 block inconclusive
COc1ccc(OC)c(NC(=O)CN2C(=O)CCc3cc(S(=O)(=O)N4CCCCC4)ccc32)c1	none (no result: Nrf2 block)
CC(C)(C)c1ccc(C(=O)NCC(=O)OC(C(=O)Nc2cc(C(F)(F)F)ccc2Cl)c2ccccc2)cc1 (configuration not stated)	Nrf2 block inconclusive (no result: Nrf2 activator, ATXN2 expr inh, ATXN viability)
Cn1c(=O)n(C)c2cc([N+](=O)[O-])c(N3CCN(C(=O)c4cccc(F)c4)CC3)cc21	Nrf2 block 9.2µM
CSc1nn(CC(=O)Nc2ccccc2F)c(N)c1S(=O)(=O)c1ccccc1	Nrf2 block inconclusive
CC(=O)c1c(C)[nH]c(C(=O)OCC(=O)N2CCN(S(=O)(=O)c3ccc(C)cc3)CC2)c1C	Nrf2 block 16.4µM
CC(=O)c1cccc(N=c2scc(-c3ccc(S(=O)(=O)N4CCOCC4)cc3)n2CCO)c1	Nrf2 block 15µM
Clc1cccc(Cl)c1/C=N\Nc1nccs1	Nrf2 activator 10µM
O=C(N/N=C/c1ccc([N+](=O)[O-])o1)c1sc2ccccc2c1Cl	ATXN viability 31.6µM, Nrf2 block inconclusive (no result: ATXN2 expr inh)
CCCNS(=O)(=O)c1ccc(N2CCCC2=O)c([N+](=O)[O-])c1	none
S=C(Nc1ccc(Nc2ccccc2)cc1)NC1CCCCCC1	A549 tox inconclusive, ATXN2 expr inh inconclusive, ATXN viability inconclusive, Nrf2 block 18.4µM
c1ccc(CNc2ncnc3c2oc2ccccc23)nc1	Nrf2 block inconclusive
O=C(CN1CCN(c2ncc(C(F)(F)F)cc2Cl)CC1)NCCNc1ncc(C(F)(F)F)cc1Cl	A549 tox inconclusive, ATXN2 expr inh inconclusive, Nrf2 block 15µM
CCCCNc1nc(C#N)nc(Nc2ccccc2)n1	none (no result: Nrf2 activator, ATXN2 expr inh, ATXN viability)
CC(C)N(C(=O)/C=C/c1cccc([N+](=O)[O-])c1)C(C)C	Nrf2 activator 14.1µM (no result: ATXN2 expr inh)
Cc1ccc(OCc2ccc(-c3nc(C#N)c(NCc4ccccc4Cl)o3)o2)cc1	ATXN2 expr inh inconclusive, ATXN viability 20µM, Nrf2 block inconclusive
COc1ccccc1CN1CCC(n2cc(C(=O)N3CCCCC3)nn2)CC1	none (no result: Nrf2 activator, A549 tox, ATXN2 expr inh, Nrf2 block)
O=c1[nH]c(=O)n([C@H]2C[C@@H](O)[C@@H](CO)O2)cc1F	ATXN2 expr inh 1.09µM (no result: Nrf2 activator, A549 tox, ATXN viability, Nrf2 block)
CN(C)/N=C/C=C1\CCC/C(=C\c2ccc(F)c(F)c2)C1=O	Nrf2 activator 17.8µM, ATXN viability inconclusive, Nrf2 block inconclusive
COc1ccc(Nc2ccc(S(=O)(=O)N3CCCCC3)cc2[N+](=O)[O-])cc1Cl	Nrf2 block inconclusive
CCCOc1nc2c(c(=O)n(C)c(=O)n2C)n1C	none
O=C(CSc1nc2c([nH]c3ccccc32)c(=O)n1-c1ccc(Cl)cc1)NCc1ccccc1	none (no result: Nrf2 block)
CN1C/C(=C\c2ccc(N3CCOCC3)cc2)C(=O)/C(=C/c2ccc(N3CCOCC3)cc2)C1	Nrf2 activator 11µM, ATXN2 expr inh inconclusive, ATXN viability inconclusive
CC(=O)Oc1ccc(N(C(C)=O)S(=O)(=O)c2ccc(Cl)cc2)c2ccccc12	ATXN2 expr inh inconclusive
N#C/C(=C/c1ccc(N2CCCCCC2)o1)c1ccc(Cl)cc1	Nrf2 activator 11µM, A549 tox inconclusive, ATXN2 expr inh inconclusive, ATXN viability inconclusive
CCN(CC)C(=O)N1CCN(C)CC1	Nrf2 block 13µM
COc1ccc(Cn2ccc3nc(C)c(C(=O)Nc4ccc(OC)c(OC)c4)cc3c2=O)cc1	none (no result: Nrf2 block)
Cc1nc2c(OCc3ccc(C(F)(F)F)cc3)cccn2c1N(C)CC1CC1	ATXN2 expr inh 35µM, ATXN viability 22µM (no result: A549 tox, Nrf2 block)
CCOC(=O)C1CCN(C2=C(NS(=O)(=O)c3ccc(Br)cc3)C(=O)c3ccccc3C2=O)CC1	ATXN viability 17.8µM (no result: ATXN2 expr inh)
CCN1C(=NCCc2ccccn2)N[C@@H](c2cccc(C(F)(F)F)c2)C(C(=O)OC)=C1C	none
COCCN1CCN(C(=O)c2cnn(-c3nccc(-c4ccco4)n3)c2C(C)C)CC1	none (no result: Nrf2 activator, A549 tox, ATXN2 expr inh, Nrf2 block)
CC(Sc1nc(-c2ccccc2)c(C#N)c(=O)[nH]1)C(=O)Nc1ccc(F)cc1 (configuration not stated)	none
Cc1cccc(C(=O)Nc2scc(CC(C)C)c2C(=O)O)c1	A549 tox inconclusive, Nrf2 block inconclusive
Cc1nc2ccccc2n1/N=C/c1ccc([N+](=O)[O-])s1	A549 tox inconclusive, ATXN2 expr inh 21µM, Nrf2 block inconclusive (no result: ATXN viability)
CC1(C)CC2CC(C)(CN2c2ncnc3ccccc23)C1 (configuration not stated)	A549 tox inconclusive, ATXN2 expr inh inconclusive, ATXN viability inconclusive, Nrf2 block 10.3µM
Oc1[nH]c2ccccc2c1N=NC(=S)N1CCOCC1	Nrf2 activator inconclusive, ATXN viability 3.2µM, Nrf2 block inconclusive (no result: ATXN2 expr inh)
O=c1c2cc([N+](=O)[O-])cc([N+](=O)[O-])c2[nH]n1-c1ccccc1	A549 tox 16µM (no result: ATXN viability)
O=C(/C=C/c1ccc(F)cc1)NCC1Cc2cccc(-c3ncccn3)c2O1 (configuration not stated)	none (no result: Nrf2 activator, A549 tox, ATXN2 expr inh, Nrf2 block)
Cn1c(=O)n(C)c2cc([N+](=O)[O-])c(N3CCN(C(=O)c4cccc(Cl)c4)CC3)cc21	Nrf2 block inconclusive
